We go through 29 compounds from PubChem BioAssay.

SMILES strings stand for the structures.

A short description of this assay: COS7 lysate on small-molecule microarray, probe aHis, 635 nm (AID 1123).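 Note: z-score combines 667nm fluorescence intensity with signal-to-noise per printed compound spot.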 The note with it: COS7 cell lysate, fluorescence, higher = more signal.
Turning to `COCC(=C=CC[C@@H](O)c1ccccc1OCCO)C[C@@H](O)c1cc(Cl)cc(Cl)c1O`, the composite z-score was 1.24.

The compound `COc1ccc(C(=O)Nc2ccc(CN3C(=O)[C@@]4(O[C@@H](CCO)[C@H]([Si](C)(C)c5ccc(OC)cc5)[C@H]4C)c4ccccc43)cc2)cc1` registered a composite z-score of 0.81.

The compound `O=C1O[C@H](c2ccccc2)[C@H](c2ccccc2)N2[C@H]1[C@@H](C(=O)O)[C@]1(C(=O)Nc3ccc(C#CCCO)cc31)[C@H]2c1ccc(O)cc1` yielded a composite z-score of 0.651.

In the case of `C=CC[C@@]1(C(N)=O)N=C(c2ccc(OCCCO)cc2)O[C@@H]1c1ccccc1CN=[N+]=[N-]`, the composite z-score stood at 3.25.

Regarding `COCCOC(=O)N1C(=O)[C@@]2(c3cc(C#CC4=CCCCC4)ccc31)[C@H](C(=O)N1CCc3cc(OC)c(OC)cc3C1)[C@H]1C(=O)O[C@H](c3ccccc3)[C@H](c3ccccc3)N1[C@@H]2c1ccc(OCCO)cc1`, the composite z-score worked out at 1.

With `COc1ccc(C(O)C2C=CC3C(=O)N(c4ccccc4)C(=O)C3N2Nc2ccccc2F)cc1OCc1ccccc1` (centres undefined), the composite z-score came to 2.04.

In turn, `C=C(COC)/C(=C/C[C@@H](OC(C)=O)c1ccc(CO)o1)c1cnc2ccccc2c1` showed a composite z-score of 0.229.

`O=C1C[C@]2(c3ccc([N+](=O)[O-])cc3)C(=O)N(CCN3CCOCC3)c3cc(CO)ccc3[C@H]2N1C1CCCCC1` showed a composite z-score of 0.294.

Turning to `COC(=O)C=C(CC(O)c1cccc(Cl)c1)OC` (centres undefined), the composite z-score worked out at 0.461.

As to `COc1cc2c(cc1OC)CN(C(=O)[C@@H]1[C@H]3C(=O)O[C@H](c4ccccc4)[C@H](c4ccccc4)N3[C@H](c3ccc(O)cc3)[C@@]13C(=O)Nc1ccc(C#CC4(O)CCCCCC4)cc13)CC2`, the composite z-score turned out to be 2.01.

In turn, `[N-]=[N+]=NCc1ccccc1C[C@@]1(C(=O)NCC(O)CO)N=C(c2ccc(OCCCO)cc2)O[C@@H]1c1ccccc1N=[N+]=[N-]` (some centres undefined) registered a composite z-score of 3.14.

In turn, `CCOC(=O)C[C@H]1[C@H](OC(=O)Cc2ccc3c(c2)OCO3)[C@@H](NC(=O)c2ccc(-c3ccccc3)cc2)c2cc(OCCCO)ccc2N1C(=O)c1ccc2ccccc2n1` came in with a composite z-score of 0.1.

Turning to `O=C(NCc1ccccc1)[C@@]1(Cc2ccccc2)N=C(c2ccc(OCCCO)cc2)O[C@H]1c1ccccc1`, the composite z-score was 2.41.

The compound `O=C1NC(=O)C2C1C=CC(C(O)c1ccccc1)N2Nc1ccc(Cl)cc1Cl` (centres undefined) showed a composite z-score of 3.18.

Compound `CN(C)CCCNC(=O)[C@@]1(c2ccc([N+](=O)[O-])cc2)CC(=O)N(C2CCCCC2)[C@@H]1c1ccc(CO)cc1` had a composite z-score of 1.68.

`COC(=O)[C@@]1(Cc2ccccc2)[C@H]2c3cc(C(=O)N4CCCC4)n(Cc4cccc5ccccc45)c3C[C@H]2CN1C(=O)c1ccccc1`: the composite z-score is 1.54.

On to `CC(C)(C)OC(=O)CC[C@@]1(C(N)=O)N=C(c2ccc(OCCCO)cc2)O[C@@H]1c1ccccc1`, for which the composite z-score came out at 2.99.

Take `COc1cc2c(cc1O)C=[N+](Cc1cccc(OC(F)(F)F)c1)CC2`: the composite z-score is -0.784.

Consider `C=C(C)C1C(=C)CN([C@H](CO)c2ccccc2)C1=O` (some centres undefined), for which the composite z-score was -0.583.

`COCCCNC(=O)C1N=C(c2ccc(OCCCO)cc2)N(c2ccccc2)O1` (centres undefined) showed a composite z-score of 0.388.

On to `C=CC[C@@]1(C(=O)NCc2ccccc2)N=C(c2ccc(OCCCO)cc2)O[C@@H]1c1ccccc1N=[N+]=[N-]`, for which the composite z-score turned out to be 3.18.

As for `CCOc1cc(C(O)C2C=CC3C(=O)N(c4ccccc4)C(=O)C3N2Nc2ccccc2)ccc1O` (centres undefined), the composite z-score came to 1.31.

`O=C1O[C@H](c2ccccc2)[C@H](c2ccccc2)N2[C@H]1[C@@H](C(=O)NC[C@H](O)c1ccccc1)[C@]1(C(=O)Nc3ccccc31)[C@H]2c1ccc(OCCO)cc1`: the composite z-score was 1.67.

Take `COc1ccc(C(O)C2C=CC3C(=O)N(C)C(=O)C3N2N2CCCCC2)c2ccccc12` (centres undefined): the composite z-score stood at 2.89.

The compound `CN1C(=O)[C@]2(Cc3ccccc3)N=C(c3ccc(OCCCO)cc3)O[C@@H]2c2ccccc21` showed a composite z-score of 2.51.

Regarding `C=CCOC(=O)[C@H]1[C@@H]2C(=O)O[C@@H](c3ccccc3)[C@@H](c3ccccc3)N2[C@@H](c2ccc(OCCOC(=O)[C@@H]3C[C@@H]4C(=O)N[C@@H](CCCCN(C)C)C(=O)N4[C@@H]3c3ccc(O)cc3)cc2)[C@]12C(=O)Nc1ccc(I)cc12`, the composite z-score is 1.66.

As to `CC(C)(C)OC(=O)CC[C@@]1(C(=O)NCC(O)CO)N=C(c2ccc(OCCCO)cc2)O[C@@H]1c1ccccc1N=[N+]=[N-]` (some centres undefined), the composite z-score was determined as 3.53.

`O=C1NCC(=O)N2[C@@H]1C[C@@H](C(=O)O)[C@H]2c1cccc(OCCO)c1` gave a composite z-score of 5.25.

As for `CC(C)OC(=O)C=C1C[C@@H](c2ccccc2C(F)(F)F)O[C@@H](c2ccccc2C(F)(F)F)O1`, the composite z-score came to 0.387.
